# Screens deposited in PubChem BioAssay by several laboratories.
# An excerpt weighted towards active compounds, which were near 3.9% of everything screened.
# NTR1 ag: agonists of human neurotensin receptor NTR1; 330,000 compounds, 0.17% hits; P30989; NTR1-U2OS beta-arrestin-GFP spot imaging, agonist mode; AID 493036; activation, % at 20 µM;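 active = activation at or above 40% of the spot to cytoplasm intensity ratio, with at least 20 cells analyzed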;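 also: 0% = DMSO without peptide and 100% = 100 nM NTR1 peptide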
# ALR H2O2 inh: inhibitors of human sulfhydryl oxidase ALR; P55789; purified ALR, DTT oxidation, H2O2 HRP-luminol luminescence; inhibition, % (test concentration not listed); 290,000 compounds, 3.8% hits;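 active = mean replicate inhibition above about 79%, with every replicate also reaching it, limit read from the data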
# Target sequence (P55789 whole entry, looked up): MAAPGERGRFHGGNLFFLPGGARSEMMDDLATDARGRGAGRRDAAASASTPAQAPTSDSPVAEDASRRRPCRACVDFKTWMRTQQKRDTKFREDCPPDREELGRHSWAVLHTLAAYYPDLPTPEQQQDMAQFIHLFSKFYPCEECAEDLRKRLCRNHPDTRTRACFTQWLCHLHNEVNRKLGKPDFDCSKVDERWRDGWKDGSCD
# SUMO HTRF inh: inhibitors of human SUMOylation (UBC9); HTRF SUMOylation assay, SAE1/SAE2 + UBC9, in vitro; inhibition, % at 35 µM; 290,000 compounds, 0.36% hits; AID 2006; in the data active = inhibition above about 50%, passing the limit was not always enough
# Target sequence (P63279 whole entry, looked up): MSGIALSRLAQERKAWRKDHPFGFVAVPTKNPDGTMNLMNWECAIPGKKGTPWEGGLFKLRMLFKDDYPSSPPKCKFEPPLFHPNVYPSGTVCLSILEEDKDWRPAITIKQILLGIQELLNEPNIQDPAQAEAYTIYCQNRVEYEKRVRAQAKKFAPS
# Cardio protect: modulators protecting cardiomyocytes from myocardial damage; H9c2 cardiomyocytes, H2O2 injury protection, ATPLite, 2 h; protection from H2O2 cell death, % at 20 µM; 360,000 compounds, 0.63% hits; AID 588492;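 active = compounds giving at least 50% protection of heart cells from peroxide-induced death in the single-dose screen, raw or plate-pattern-corrected value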;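 also: 0% = DMSO wells with peroxide and 100% = DMSO wells without peroxide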
# Starred values were filed as active, the others as inactive; . = not tested or not shown.
SMILES,NTR1 ag,ALR H2O2 inh,SUMO HTRF inh,Cardio protect
O=C(CCc1[nH]c2ccccc2c1Sc1ccccc1)NCCO,-1,99*,7,0
Cc1cc(C)cc(N2C(=O)CSC2c2ccccn2)c1 (stereo not given),0,99*,-6,2
O=C(OC1CCCCC1=O)c1cc(Cl)ccc1[N+](=O)[O-] (stereo not given),6,91*,2,0
COc1ccc(NC2c3ccccc3C(=O)N2Cc2ccco2)cc1OC (stereo not given),-4,100*,2,-13
O=[N+]([O-])c1cc(-c2ccccc2)cc([N+](=O)[O-])c1O,.,.,.,-19
O=C(CNC(=O)c1ccccc1)NCC(=O)OCC(=O)c1ccc([N+](=O)[O-])cc1,2,97*,-8,2
C=CCn1c(CNc2ccccc2)nnc1SCC(=O)N/N=C/c1ccccc1O,-1,40,-1,63*
O=S(=O)(c1ccc(-c2csc(-c3cccnc3)n2)cc1)N1CCCC1,3,97*,8,2
O=C(O)CCCC(=O)Nc1ccn(-c2ccccc2)n1,2,4,9,-1
Cc1ccc(CNc2ccc3c(c2)ncn3C)cc1,5,67,-9,-4
O=C(O)c1ccccc1C(=O)N1N=C2/C(=C/c3cccc([N+](=O)[O-])c3)CCCC2C1c1cccc([N+](=O)[O-])c1 (stereo not given),1,79*,23,-5
CCCN(CC(=O)Nc1ccccc1OC)C(=O)c1ccc(S(=O)(=O)Nc2ccccc2OC)cc1,.,.,.,2
CC(=O)Nc1ccc(S(=O)(=O)NNC(=O)C(=O)NNc2ccccn2)cc1,0,.,-25,4
CC1CCCC(C)N1C(=O)CSc1nc2ccccc2c(=O)[nH]1 (stereo not given),4,3,13,70*
Cc1ccc(NC(=O)CC2Nc3ccccc3NC2=O)cc1Cl (stereo not given),.,.,-14,-6
CN1C(=O)NC(c2ccc(O)cc2)C2=C1CN(c1ccccc1)C2=O (stereo not given),1,-5,18,-15
CCN(CC)CCCN=Cc1c(-c2ccccc2)[nH]n(-c2nc3ccccc3s2)c1=O,0,98*,34,4
COc1ccc2cc(C(=O)C3CCCN(C(=O)CCc4ccccn4)C3)ccc2c1 (stereo not given),2,1,19,-9
N#Cc1c(NC(=O)CSc2ncccn2)oc(-c2ccccc2)c1-c1ccccc1,-1,5,.,12
CCNC(=S)NNc1nncc2ccccc12,1,99*,3,6
Cc1cccn2cc(-c3c[nH]c4ccccc34)nc12,2,98*,16,8
O=C(O)c1ccc2c(=O)n3c(nc2c1)/C(=C/c1cccc(Cl)c1Cl)CCCC3,4,97*,-11,4
O=C1CC(c2nc3ccccc3[nH]2)CN1Cc1ccccc1 (stereo not given),-2,-9,1,2
COCCNC(=O)CCCn1c(=O)c2cc(OC)c(OC)cc2n(CC(=O)c2ccccc2)c1=O,0,-6,5,8
CCc1ccc(C(C)NC(=O)c2cc(C)oc2C)cc1 (stereo not given),-1,17,12,56*
SMILES,NTR1 ag,ALR H2O2 inh,SUMO HTRF inh,Cardio protect
CCOC(=O)C1/C(=N\O)CC(C)(O)C(C(=O)OCC)C1c1ccc(N(C)C)cc1 (stereo not given),1,34,6,-2
O=C(CSc1nc2ccccc2s1)NC1CCS(=O)(=O)C1 (stereo not given),-1,90*,4,-1
O=c1[nH]c(/C=C\c2ccccc2F)nc(O)c1[N+](=O)[O-],-2,97*,10,-1
COc1ccc([C@H]2C[C@H](O)[C@@H](n3cc(COC(=O)c4ccccc4)nn3)CN2Cc2cccs2)cc1,.,.,.,6
Cc1cccc(CSC2=NCCN2C(=O)C2CC2)c1,-2,8,14,26
COc1ccc(S(=O)(=O)/N=C2/NC(=O)/C(=C/c3ccco3)S2)cc1,1,99*,40,4
CC(=O)NC(c1ccco1)c1cc(F)c2cccnc2c1O (stereo not given),-1,-9,.,50*
O=C1CCc2ccccc2O1,3,.,.,-1
CCOC(=O)N1CCc2c(sc(NC(=O)CN3CCN(C)CC3)c2C(=O)Nc2ccccc2)C1,0,-20,5,39
N#C/C(=C\c1cccc(OCC(=O)O)c1)c1nc2ccccc2[nH]1,1,98*,6,6
CCCCCOCC1CC(C/C(C)=N/NC(N)=S)C(=O)O1 (stereo not given),1,1,3,-3
COc1cc(/C=N/Nc2nc(N3CCCCC3)nc(N3CCCCC3)n2)ccc1OC(=O)c1ccco1,3,-1,0,.
COC(=O)c1ccc(NC(=O)CSCC(=O)OCC(=O)c2ccc(Br)cc2)cc1,0,99*,22,2
COC(=O)c1nc(NC(=O)c2cc(OC)c(OC)c(OC)c2)n[nH]1,1,98*,18,6
Cc1ccc(-c2nc(CSc3nc4ccccc4c(=O)n3CCO)cs2)cc1,14,98*,-9,-16
COc1ccccc1N1CCN(S(=O)(=O)c2cccc(F)c2)CC1,-1,97*,18,-2
COc1ccc(C(C(=O)NCc2ccccc2)N(Cc2ccco2)C(=O)c2snc(C(N)=O)c2N)cc1OC (stereo not given),-1,.,-3,49
C/C(=N\NC(=O)CSCc1ccc([N+](=O)[O-])cc1)c1ccccc1,0,-3,7,-6
Cc1cc(=O)oc2cc(OCC(=O)N3CCN(C(=O)C4COc5ccccc5O4)CC3)ccc12 (stereo not given),0,-5,-6,20
COc1ccc(NC(=O)COC(=O)CCOc2ccccc2C)cc1Cl,1,98*,.,0
Cc1ccc(Nc2nnns2)cc1C,3,87*,0,0
COc1cc(/C=N/NC(=S)NCc2ccco2)cc(OC)c1OC,1,11,-10,-4
O=C(c1ccc(Cl)s1)N1CCN(c2ccccc2)CC1,0,97*,2,6
O=C(Nc1ccc(Nc2ccccc2)cc1)c1ccco1,-1,92*,10,-8
CC(=O)Nc1sc(NC(=O)c2ccco2)nc1-c1cccs1,0,.,-1,3
SMILES,NTR1 ag,ALR H2O2 inh,SUMO HTRF inh,Cardio protect
COc1ccccc1N1CCN(S(=O)(=O)/C=C/c2ccccc2)CC1,1,-2,3,-8
COc1ccc(C2(CNC(=O)c3ccc(C)cc3)CCOCC2)cc1,1,5,16,0
CC1(C)CC(=O)C=C(NC2CCCC(O)C2)C1 (stereo not given),0,-10,.,6
Cn1c(-c2sc3ccccc3c2Cl)n[nH]c1=S,1,97*,19,2
COc1cccc(C(=O)NCC(=O)N/N=C/c2ccc3c(c2)OCO3)c1,-1,-17,0,-3
COc1ccc(N2Cc3cccc(C(=O)NC(C)CCc4ccco4)c3C2=O)cc1 (stereo not given),4,98*,40,15
Cc1nc2ccc(NC(=O)c3ccco3)cc2nc1C,1,99*,18,-12
O=c1cc(CSc2nc3ccccc3[nH]2)c2ccccc2[nH]1,0,91*,13,-1
